# Publication PMC4336329 (PLoS ONE, 2015)
# Among all 310,000 compounds or so, about 14,000 (4.5%) showed an effect of 50% or more. The effect is printed as a negative number. The sample as a whole holds a higher share of strong results than the screen did.
# Biological target: human ether-à-go-go-related gene (hERG) potassium channel (human, UniProt Q12809)
# Assay: primary screen, population patch clamp on CHO cells stably expressing hERG; higher = less effect of the substance
# 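Further: peak tail current of the secondary pulse compared with the same well before compound.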
# Chain of human ether-à-go-go-related gene (hERG) potassium channel (Q12809 whole entry, looked up): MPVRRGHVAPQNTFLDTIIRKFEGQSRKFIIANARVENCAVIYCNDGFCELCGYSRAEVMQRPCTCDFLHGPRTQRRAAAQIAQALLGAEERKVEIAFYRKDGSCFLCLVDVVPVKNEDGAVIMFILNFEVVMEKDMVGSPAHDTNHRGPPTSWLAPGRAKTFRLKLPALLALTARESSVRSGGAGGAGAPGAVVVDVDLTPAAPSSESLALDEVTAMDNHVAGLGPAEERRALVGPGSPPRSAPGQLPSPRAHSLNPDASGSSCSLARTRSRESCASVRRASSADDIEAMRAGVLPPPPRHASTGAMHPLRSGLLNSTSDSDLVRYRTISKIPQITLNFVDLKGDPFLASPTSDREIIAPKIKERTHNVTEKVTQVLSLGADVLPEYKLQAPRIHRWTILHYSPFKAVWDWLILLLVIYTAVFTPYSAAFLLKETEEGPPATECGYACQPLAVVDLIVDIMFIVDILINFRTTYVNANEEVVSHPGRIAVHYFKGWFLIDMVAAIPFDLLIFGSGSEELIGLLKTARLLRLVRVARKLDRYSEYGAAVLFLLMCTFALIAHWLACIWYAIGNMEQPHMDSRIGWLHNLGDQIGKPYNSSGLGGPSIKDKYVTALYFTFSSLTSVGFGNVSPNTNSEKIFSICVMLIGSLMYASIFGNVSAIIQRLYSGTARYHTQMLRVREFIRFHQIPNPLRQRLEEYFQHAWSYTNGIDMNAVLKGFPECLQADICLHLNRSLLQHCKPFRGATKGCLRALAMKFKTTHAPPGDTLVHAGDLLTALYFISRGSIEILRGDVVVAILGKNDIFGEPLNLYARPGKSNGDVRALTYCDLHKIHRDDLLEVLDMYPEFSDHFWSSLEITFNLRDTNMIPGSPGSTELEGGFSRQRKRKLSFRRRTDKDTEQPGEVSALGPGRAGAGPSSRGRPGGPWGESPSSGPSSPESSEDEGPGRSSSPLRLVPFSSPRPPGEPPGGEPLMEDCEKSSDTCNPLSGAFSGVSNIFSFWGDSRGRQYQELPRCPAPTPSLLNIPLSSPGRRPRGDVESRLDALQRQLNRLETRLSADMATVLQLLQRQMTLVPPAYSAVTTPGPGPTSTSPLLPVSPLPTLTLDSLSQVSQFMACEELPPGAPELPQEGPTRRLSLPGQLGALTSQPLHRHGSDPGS
row,Structure (SMILES),"hERG current change (%, negative = inhibition) at 10uM [%]"
1,CCCc1nc(SCC(=O)N2c3ccccc3CC2C)c2c(C)c(C)sc2n1 (stereo not shown),14.1
2,CCN(CCCNC(=O)COc1cc(=O)n(C)c2ccccc12)c1cccc(C)c1,-51
3,O=C(COC(=O)Cn1cnc2ccccc21)Nc1cc(S(=O)(=O)N2CCOCC2)ccc1Cl,-0.439
4,Cc1cccn2c(=O)c3cc(C(=O)NCCc4ccccc4)c(=N)n(CC4CCCO4)c3nc12 (stereo not shown),-82.3
5,COC(=O)c1sc2nc(N)c(C#N)cc2c1N,31.1
6,CN(C)CCCN(C(=O)c1ccco1)c1nc2ccc(Cl)cc2s1.Cl,-73.4
7,N#Cc1ccc(NCCc2ccccn2)c([N+](=O)[O-])c1,-74
8,O=C(CCc1ccccc1Cl)NC1CCCN(c2ccc(C(F)(F)F)cn2)C1 (stereo not shown),13.4
9,Cc1[nH]c(C)c2c(=O)n(-c3ccccc3)ncc12,10.2
10,COc1ccc(C)cc1NC(=O)CN1CCN(S(=O)(=O)c2ccc(F)cc2)CC1,7.19
11,CCC(=O)N1CCN(c2ccccc2NC(=O)COc2ccccc2Cl)CC1,-42.2
12,CCOC(=O)[C@@H]1[C@H]2COc3ccccc3[C@H]2N2C(=O)N(c3ccc(C)cc3)C(=O)[C@]12C,-1.42
13,COc1cc(Cl)ccc1OCc1cc(C(=O)N(C)CCc2c(C)n[nH]c2C)no1,-19.5
14,COc1ccccc1C(c1nnnn1C(C)(C)C)N1CCN(C(=O)c2ccco2)CC1 (stereo not shown),-53.9
15,O=C(CN1CCN(Cc2ccccc2F)C1=O)NCCc1ccc(Cl)cc1,-52.8
16,CCc1nnc(NC(=O)CSc2nnc(COc3ccccc3)n2Cc2ccccc2)s1,5.71
17,COc1ccc2cc(S(=O)(=O)Nc3ccccn3)ccc2c1,9.87
18,COc1ccc(N2CC(C(=O)Nc3ccc([N+](=O)[O-])cc3Br)CC2=O)cc1 (stereo not shown),-69
19,CCCCNC(=O)N1CCN(Cc2ccc(F)cc2)CC1,-11.3
20,CCCC(c1nnnn1Cc1cccs1)N1CCN(C2CCCC2)CC1.Cl (stereo not shown),-29

row,Structure (SMILES),"hERG current change (%, negative = inhibition) at 10uM [%]"
1,O=C(/C=C/c1cc(Br)ccc1F)Nc1cccnc1,14.6
2,Cc1cc(-c2cccs2)c2c(N)c(C(=O)c3ccc4c(c3)OCO4)sc2n1,5.2
3,OC(CN1CCOCC1)Cn1c2ccccc2c2ccccc21 (stereo not shown),2.42
4,CCC(C)(C)n1nnnc1CN1CCC(n2c(C)nc3cc(C(F)(F)F)ccc32)CC1,-5.5
5,Cc1ccc(Cl)cc1N1CCN(S(=O)(=O)c2cccc(S(=O)(=O)N3CCCC3)c2)CC1,2.64
6,CCCC(=O)Nc1cccc(NC(=O)c2ccc3c(c2)OCO3)c1,-52.3
7,Cc1ccc2c(c1)C(=O)N(CCCCO)C2=O,20.1
8,O=C(Nc1ccc(S(=O)(=O)Nc2ncccn2)cc1)C1COc2ccccc2O1 (stereo not shown),11.1
9,CC(C)C(=O)Nc1cccc(NC(=O)c2cccc(F)c2)c1,5.16
10,COc1ccc(C)cc1NC(=O)C(OC(=O)Cn1cnc2c1c(=O)n(C)c(=O)n2C)c1ccccc1 (stereo not shown),-7.98
11,COC(=O)C(NC(=O)c1ccc(OC)cc1)(Nc1ncc(S(=O)(=O)c2ccc([N+](=O)[O-])cc2)s1)C(F)(F)F (stereo not shown),-5.41
12,CCOC(=O)CC(=O)CSc1nc2sc(C)cc2c(=O)n1Cc1ccco1,-51.5
13,CC(C)c1ccc(C(=O)NCCCN(C)C)cc1,-17.1
14,COc1ccccc1Nc1nc(N)nc(CSC(=S)N2CCCCC2)n1,0.598
15,Cc1cccc(Nc2nc(N)nc(CN3CCC(C)CC3)n2)c1C,-37.6
16,C=CCn1c2ccccc2c2nnc(SCc3ccc4nonc4c3)nc21,0.592
17,O=C1CC(NS(=O)(=O)c2ccc([N+](=O)[O-])cc2)CN1c1ccc2c(c1)OCCO2 (stereo not shown),-1.64
18,COc1ccc(N2CCN(c3oc(COc4ccc(Cl)cc4)nc3C#N)CC2)cc1,-2.55
19,CC(=O)c1ccc(OCC(O)CN(C)CCOc2ccc(Br)cc2)cc1 (stereo not shown),23.4
20,CC1CN(c2nc3ccccn3c(=O)c2/C=C(\C#N)C(N)=O)CC(C)O1 (stereo not shown),21.1

row,Structure (SMILES),"hERG current change (%, negative = inhibition) at 10uM [%]"
1,COCCn1c(CN2CCN(c3ccccc3)CC2)nc2c1c(=O)n(C)c(=O)n2C,-13.8
2,O=C(CN1CCOCC1)Nc1ccccc1Sc1ccccc1,-31.3
3,O=C(CSc1nnc(-c2ccccc2O)n1Cc1ccccc1)NNC(=O)c1ccccc1O,0.52
4,Cc1ccc2c(c1)C1CN(C)CCC1N2C(=O)c1cn(-c2ccccc2)nc1-c1ccccc1 (stereo not shown),-65.6
5,O=C(c1cc(C2CC2)nn1-c1ccccc1)N1CCN(Cc2ccc(Cl)cc2)CC1,-32.1
6,CCCS(=O)(=O)N1CCN(Cc2ccc(OCc3ccccc3)c(OC)c2)CC1.O=C(O)C(=O)O,-43.2
7,CC(C)C(c1nnnn1Cc1ccc(F)cc1)N1CCN(C2CCCCC2)CC1 (stereo not shown),-61.3
8,CCOC(=O)C1CCN(C(=O)c2cc3c(s2)-c2ccccc2OC3)CC1,-38.9
9,CC(C)c1nc(N2CCN(C(=O)c3ccccc3)CC2)c(C#N)c2c1COC(C)(C)C2,-40.8
10,Cc1cc(/C=C2\SC(=S)NC2=O)c(C)n1-c1ccccc1,14.6
11,COc1ccc(CCNCc2ccc(OCc3ccc(Cl)nc3)c(OC)c2)cc1OC.Cl,-63.3
12,O=C1C=C(N2CCN(C(=O)c3ccccc3)CC2)C2(CCCCC2)O1,-10.3
13,CCC(C)NC(=O)CSC1=Nc2ccccc2C2=NC(CCC(=O)NCc3ccco3)C(=O)N12 (stereo not shown),-1.01
14,Cc1ccc(O)c(Nc2c3ccccc3nc3ccccc23)c1,-52.8
15,CCOC(=O)c1ccc2nc(C)cc(Nc3cccc(C(=O)O)c3)c2c1,5.41
16,O=C(COc1ccc(F)cc1)Nc1cc(S(=O)(=O)N2CCCCC2)ccc1N1CCCCC1,9.98
17,CCN(CC)CCN(C(=O)c1cc2ccccc2cc1OC)c1nc2ccc(F)cc2s1.Cl,-11.8
18,Cn1c(=O)cc(SCC(=O)NCCC2=CCCCC2)c2cc(Cl)ccc21,5.01
